PI5P4K alpha inh = qHTS for Inhibitors of phosphatidylinositol 5-phosphate 4-kinase (PI5P4K). 330,000 compounds, 1.2% hits. PI5P4Kalpha enzyme, ADP-Glo luminescence, 60 min; stronger effect = lower value. Phosphatidylinositol 5-phosphate 4-kinase type-2 alpha (Homo sapiens), P48426. max response, %; active = max response of -50% or lower; inconclusive = between -30% and -50%; inactive = -30% or higher; note: value at the top dose of about 77 µM; % is set by controls: 0 for no effect and ±100 for the full control effect
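Luminescence from ADP-Glo served as readout of PI5P4Kalpha activity in a qHTS format. Reaction: enzyme, substrate, compound, ATP at 5 microM final, 60 min at RT.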
JMJD2A Tudor inh = qHTS Assay for Inhibitors of JMJD2A-Tudor Domain; AlphaScreen JMJD2A-Tudor / H3K4me3 peptide binding; Lysine-specific demethylase 4A (Homo sapiens), O75164; Potency, µM (highest dose often 114 µM), for inactives: at the top dose activity change, negative = inhibition, usual class: inhibitors; 390,000 compounds, 4.4% hits; AID 504339, 2011; note: potency is the fitted concentration of half-maximal effect; % is set by controls: 0 for no effect and ±100 for the full control effect; nearly all actives have a fitted effect of over 50% in size
BAZ2B block = qHTS Assay for Inhibitors of BAZ2B | Bromodomain adjacent to zinc finger domain protein 2B (Homo sapiens), Q9UIF8 | AlphaScreen BAZ2B-H3K14Ac peptide displacement | Potency, µM (series often up to 114 µM), for the others: at the top dose activity change, negative = inhibition, actives largely listed as inhibitors | 360,000 compounds, 4.4% hits; note: potency is the fitted concentration of half-maximal effect; % is set by controls: 0 for no effect and ±100 for the full control effect; nearly all actives have a fitted effect of over 60% in size
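BAZ2B (50 nM) with biotin-H3(5-23)K14Ac peptide (50 nM) in PBS pH 7.4, 0.01% Tween-20, preformed 30 min, then compound 30 min at room temperature; top concentration 110uM. AlphaScreen streptavidin donor/nickel chelate acceptor beads (10 ug/mL final), 20 min dark, signal read.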
G9a inh = qHTS Assay for Inhibitors of Histone Lysine Methyltransferase G9a; Histone-lysine N-methyltransferase EHMT2 (Homo sapiens), Q96KQ7; G9a H3K9 monomethylation, AlphaScreen, 2 h; Potency, µM (top dose mostly 102 µM), for the others: at the highest dose activity, negative = inhibition, actives largely listed as inhibitors; 350,000 compounds, 8.8% hits; AID 504332, 2011; note: potency is the fitted concentration of half-maximal effect; % is set by controls: 0 for no effect and ±100 for the full control effect; nearly all actives have a fitted effect of over 75% in size
Target sequence (Q96KQ7 913-1193 limits assumed): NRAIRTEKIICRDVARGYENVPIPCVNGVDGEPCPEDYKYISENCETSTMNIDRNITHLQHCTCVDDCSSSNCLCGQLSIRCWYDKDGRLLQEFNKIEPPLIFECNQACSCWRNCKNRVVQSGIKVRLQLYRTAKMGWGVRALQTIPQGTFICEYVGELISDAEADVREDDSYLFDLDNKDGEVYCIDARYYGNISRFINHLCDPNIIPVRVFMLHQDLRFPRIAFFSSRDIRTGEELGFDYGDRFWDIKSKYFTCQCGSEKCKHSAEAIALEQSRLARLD
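Enzyme 20 nM + cpd, 15 min RT; add b-H3K9 pep 500 nM / SAM 20 uM; 2 h RT; anti-H3K9me1 Ab 0.5 ug/mL + SA donor / anti-rabbit acceptor beads 20 ug/mL each, 10 min; AlphaScreen read.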
PLK1 PBD block = qHTS for Inhibitors of PLK1-PDB (polo-like kinase 1 - polo-box domain): Primary Screen | Potency, µM, inactives show max response, negative = inhibition, actives largely listed as inhibitors | 360,000 compounds, 2.8% hits | Plk1 PBD binding of FITC phosphopeptide, fluorescence polarization | AID 720504, 2013; note: potency is the fitted concentration of half-maximal effect; series mostly up to about 57 µM; % is set by controls: 0 for no effect and ±100 for the full control effect; nearly all actives have a fitted effect of over 65% in size
HP1b chromo inh = HTS for Inhibitors of HP1-beta Chromodomain Interactions with Methylated Histone Tails; Chromobox protein homolog 1 (Homo sapiens), P83916; AlphaScreen HP1-beta / biotin-H3K9me3 peptide binding; Potency, µM (top dose mostly 114 µM), for the others: top-dose activity change, negative = inhibition, actives largely listed as inhibitors; 390,000 compounds, 0.56% hits; note: potency is the fitted concentration of half-maximal effect; nearly all actives have a fitted effect of over 70% in size
Target sequence (P83916 whole entry, looked up): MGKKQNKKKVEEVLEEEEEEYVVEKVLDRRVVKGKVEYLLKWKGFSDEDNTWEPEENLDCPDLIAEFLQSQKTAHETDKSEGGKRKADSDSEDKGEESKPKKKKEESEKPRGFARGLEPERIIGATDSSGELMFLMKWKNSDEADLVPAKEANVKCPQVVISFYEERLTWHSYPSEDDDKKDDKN
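Compound inhibition of the preformed complex between 50 nM HP1-beta and 50 nM biotinylated H3K9me3 peptide was read by AlphaScreen. Buffer was PBS pH 7.4 with 0.01% Tween-20. Incubations ran 30 min at room temperature, with 10 ug/mL donor/acceptor beads.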
Numbers without * were called inactive; ? = inconclusive; / = no result shown; [ ] = another dose, or the depositor's remark. A selection: hits, their analogues and other compounds. The true share with any hit is near 12%. Unless noted, calls come from the whole dose curve; as a rule, active = well fitted curve in the direction sought with a large enough effect; inconclusive = small, poorly fitted or top-dose-only effect, or another doubt; inactive = no such curve, though single readings can be large; an effect the other way counts as inactive or inconclusive.

SMILES | PI5P4K alpha inh | JMJD2A Tudor inh | BAZ2B block | G9a inh | PLK1 PBD block | HP1b chromo inh
CCC1Oc2ccccc2N(CC(=O)NCc2ccc(C)cc2)C1=O (stereo not drawn) | / | -10% | 4% | 6%[59 µM] | / | 47%
Cc1cc(C)cc(NC(=O)c2ccc3c(c2)nnn3C2CCCC2)c1 | / | -12% | 3% | 4%[59 µM] | / | 15%
S=c1[nH]nc(COc2ccccc2)n1/N=C/c1ccc(Cl)cc1 | 0 | -31% | -17% | 7.1µM* | 27µM* | -6%
CC(C)N(C(=O)CSc1nnc(-c2cc3ccccc3cc2O)n1Cc1ccco1)C(C)C | / | -35% | -31% | 13µM* | -7% | 11%
Cc1ccc(-c2cc3ncc4c(n3n2)-c2cc(Cl)ccc2OC4)cc1 | / | -10% | 2% | 30%[59 µM] | / | 46%
O=[N+]([O-])c1cc(S(=O)(=O)N2CCOCC2)ccc1OCc1ccccc1C(F)(F)F | -1 | -8% | -21% | 0% | 1% | 21%
Cc1cccc(N2CCN(S(=O)(=O)c3ccc4oc(=O)c5ncn(C)c5c4c3)CC2)c1C | / | -8% | -14% | 9%[59 µM] | / | 21%
O=C(CCCC(=O)c1ccccc1)Nc1ccc(O)cc1 | -4 | -18% | -24% | -21% | -2% | 15%
CC(C)c1ccc(S(=O)(=O)Nc2ccc3oc4c(c3c2)C(=O)CC(C)(C)C4)cc1 | / | -13% | 12% | 7%[59 µM] | / | 24%
COc1ccc(N2CCN(C(=O)c3ccc(N(C)S(=O)(=O)c4ccc(C)cc4)cc3)CC2)cc1 | -6 | ? | ? | -4%[0.501 µM] | -9% | ?
CC(C)NC(=O)c1ccccc1NC(=O)C1COc2ccccc2O1 (stereo not drawn) | -9 | 50µM* | -1% | 5%[59 µM] | 27µM* | -5%
COc1ccc(-c2cc(C(F)(F)F)nc(SCC(=O)NCc3ccc(OC)c(OC)c3)n2)cc1 | / | -22% | 3% | -10%[59 µM] | / | 53%
CN1C(=O)C(O)(CC(=O)/C=C/c2ccco2)c2cc(Br)ccc21 (stereo not drawn) | ? | -35% | -28% | 35µM* | ? | 8%
COc1ccc(C(=O)Cn2c(=O)n3nc(CCn4nc(C)cc4C)nc3c3cc(OC)c(OC)cc32)cc1 | / | -9% | -8% | 2%[59 µM] | / | 6%
O=c1[nH]c(Cc2ccc(F)cc2)nc2scc(-c3ccc(F)cc3)c12 | 1 | ? | 3% | 3.5µM* | 6µM* | ?
Cc1ccc(NNC(=O)c2ccno2)c(C)c1 | 1 | -17% | -1% | 0.79µM* | 4% | 49%
S=C(c1ccc(N2CCOCC2)cc1)N1CCOCC1 | / | -22% | 3% | ? | 27µM* | -30%
C[C@@H]1NC(=O)c2cc([N+](=O)[O-])cc(I)c2OCC[C@@H](C(=O)NC(CC(=O)O)C(N)=O)NC(=O)[C@H](CCC(=O)O)NC1=O (stereo partly drawn) | -9 | ? | -27% | 35µM* | -16% | 0%
O=C1[C@@H]2C(c3cccnc3)=NO[C@@H]2C(=O)N1c1ccc2ccccc2c1 | -21 | 79µM* | -9% | / | ? | ?
CC(C)(C)C#CCn1c(/C=[N+](\[O-])C2CCCCC2)nc2ccccc21 | 0 | ? | 50µM* | / | -12% | 24%
O=C(Cc1ccccc1)NC1CC(=O)N(c2ccccc2)C1 (stereo not drawn) | / | -3% | 0% | 19%[59 µM] | / | 13%
CCN(CC)c1ccc(C(=O)NNC(=O)CCNC(=O)c2ccccc2)cc1 | 4 | -8% | 11% | -6%[12.7 µM] | -4% | 32%
Cn1c(-c2ccccc2)nc2cnccc21 | -20 | -4%[11.4 µM] | 0% | -9%[12.7 µM] | 24µM* | 5%
COc1ccc(-c2onc(C)c2C)cc1S(=O)(=O)NCCc1ccco1 | 6 | ? | 50µM* | ? | -7% | -19%
O=c1ccnc(Sc2ncccc2[N+](=O)[O-])[nH]1 | 7 | -8% | 3% | ? | 27µM* | 51%
SMILES | PI5P4K alpha inh | JMJD2A Tudor inh | BAZ2B block | G9a inh | PLK1 PBD block | HP1b chromo inh
COc1ccc(CNc2ccc3cn[nH]c3c2)c(OC)c1OC | / | ? | ? | 8.9µM* | -24% | -4%
O=C(OCC(=O)N1CCCCC1)c1c[nH]c(=O)[nH]c1=O | -4 | 9%[11.4 µM] | -7% | -9% | -20% | -8%
C/C(N)=C(/C#N)C(=O)COC(=O)COc1ccc(Cl)cc1C | 17 | -15% | -5% | 50µM* | -3% | 5%
CCOc1ccccc1NC(=O)/C(C#N)=C/c1c(C)nn(-c2ccccc2)c1Cl | 0 | 45µM* | -3% | 2%[59 µM] | 0% | 12%
O=C(Nc1cc(Cl)ccc1Cl)c1cc(S(=O)(=O)N2CCCc3ccccc32)ccc1F | / | 5% | 16% | -3%[59 µM] | / | 65%
CCOCCCn1c(=S)[nH]c2cc(C(=O)NCCCN(CC)CC)ccc2c1=O | 2 | -18% | -14% | 8.9µM* | -6% | 27%
COCCCNC(=S)N/N=C/c1cccc(OC)c1O | -4 | ? | 6.3µM* | / | -6% | 18%
COc1cc(NC(=O)c2cccc(C)c2)c(OC)cc1NC(=O)CN1CCOCC1 | 0 | -27% | -26% | -41% | -14% | 16%
CCOc1cc(C2NC(=O)N(C)C(C)=C2[N+](=O)[O-])ccc1OC(C)=O (stereo not drawn) | 4 | -12% | -8% | -29% | -5% | 37%
O=C1CCCC2=C1C1(CCCC1)N=C(Nc1nc3ccccc3n1Cc1ccccc1)N2 | / | -21% | / | / | / | /
Cc1ccc(/C=C/c2ccc3cccc(O)c3n2)s1 | 1 | -1% | 30% | 28µM* | -8% | 28%
Cc1ccc(NC(=O)CC(NCC2CCCO2)C(=O)O)cc1C (stereo not drawn) | -4 | -13% | -30% | 2.2µM* | 0% | 12%
COc1cc(C)c(Cc2cnc(N)nc2N)cc1OC | / | / | -12% | 10%[12.7 µM] | / | /
O/C=c1\ccc2cccc3nc(C(F)(F)F)nc1c23 | ? | 89µM* | ? | -48%[2.33 µM] | ? | -8%
O=C(N/N=C/c1cccc2ccccc12)c1ccncc1 | -9 | 8% | ? | / | 4% | 24%
CCCCCCCCCCCCCCCC(=O)NCC(COP(=O)([O-])OCC[N+](C)(C)C)OCC (stereo not drawn) | / | / | / | 16%[12.7 µM] | / | /
CSc1nc2c(c(=O)[nH]c(=O)n2C)n1Cc1ccc(Cl)cc1 | ? | -22% | -11% | 25%[0.501 µM] | 6µM* | ?
COc1ccc(OC)c(NC(=O)COC(=O)CCc2nc3ccccc3c(=O)[nH]2)c1 | -6 | -8% | / | / | -10% | 27%
CN1CCN(c2ncc3nc(CCc4ccccc4)c(=O)n(CCC#N)c3n2)CC1 | / | / | / | -1%[12.7 µM] | / | /
